RORg inh: ROR gamma (mouse) transcription inhibition | P51450 | Drosophila S2 Gal4-RORgamma UAS-luciferase reporter, 20 h | Potency, µM (titrated, usually from 53.6 µM), without a hit: at the highest dose activity change, negative = inhibition, actives largely listed as inhibitors | hit rate 5.4% among 310,000; also: potency is read from the fitted curve at half-maximal effect; % is scaled to controls: 0 for no effect and ±100 for the full control effect; nearly all actives have a fitted effect of over 60% in size
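Read-out: Photinus luciferase luminescence; inhibitors lower reporter signal. Insect Schneider cells with Gal4-ROR gamma fusion under metallothionein promoter, UAS reporter; 700 uM final copper sulfate induction, 20 hr, ambient temperature.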
TRPV1 ag: agonists of human vanilloid receptor 1 (TRPV1); Q8NER1; AID 540275; activation, % at 8.33 µM; TRPV1-expressing cells, Fluo-8 calcium influx, agonist mode; hit rate 0.19% among 320,000; in the data active = activation above about 80%; inconclusive = between about 30% and that limit; also: 0% is about no effect
Target sequence (Q8NER1 whole entry, looked up): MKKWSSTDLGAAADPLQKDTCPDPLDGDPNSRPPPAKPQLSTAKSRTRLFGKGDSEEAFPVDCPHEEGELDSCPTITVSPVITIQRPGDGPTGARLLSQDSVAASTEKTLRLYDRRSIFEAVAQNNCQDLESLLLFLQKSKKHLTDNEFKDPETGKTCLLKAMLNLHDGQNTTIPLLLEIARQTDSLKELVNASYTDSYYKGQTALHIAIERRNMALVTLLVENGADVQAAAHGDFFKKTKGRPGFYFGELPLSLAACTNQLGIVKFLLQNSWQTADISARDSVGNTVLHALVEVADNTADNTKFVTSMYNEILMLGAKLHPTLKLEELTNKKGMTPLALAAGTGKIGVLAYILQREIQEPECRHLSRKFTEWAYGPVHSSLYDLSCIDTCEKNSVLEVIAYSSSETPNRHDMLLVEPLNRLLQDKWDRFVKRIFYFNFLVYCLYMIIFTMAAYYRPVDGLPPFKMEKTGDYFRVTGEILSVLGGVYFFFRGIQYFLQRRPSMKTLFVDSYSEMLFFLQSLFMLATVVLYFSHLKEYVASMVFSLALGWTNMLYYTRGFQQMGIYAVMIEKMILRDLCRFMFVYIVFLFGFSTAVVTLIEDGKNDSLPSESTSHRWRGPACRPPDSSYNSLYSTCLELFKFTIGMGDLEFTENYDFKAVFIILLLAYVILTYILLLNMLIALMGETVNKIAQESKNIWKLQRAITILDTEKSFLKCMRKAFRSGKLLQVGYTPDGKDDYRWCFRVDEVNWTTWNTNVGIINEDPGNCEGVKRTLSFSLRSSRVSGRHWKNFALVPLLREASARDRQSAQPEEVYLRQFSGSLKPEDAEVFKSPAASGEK
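Cells expressing TRPV1 were dye-loaded with Fluo-8 and read kinetically: 10 s baseline, 3 min after compound (agonist portion), then 2 min after EC20 capsaicin (allosteric enhancer portion). Calcium-bound dye fluorescence at 480/520 nm.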
Gal4-VP16 FLuc: counter-screen for ROR gamma inhibitors: Gal4-VP16 reporter; Drosophila S2 Gal4-VP16 UAS-luciferase, luminescence, 20 h; Potency, µM (series often up to 53.6 µM), for inactives: at the top dose activity, negative = inhibition, most hits filed as inhibitors; AID 2546; hit rate 3.5% among 310,000;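 also: Gal4-VP16 expression switched on by copper sulfate through the metallothionein promoter; potency is read from the fitted curve at half-maximal effect; % is scaled to controls: 0 for no effect and ±100 for the full control effect; nearly all actives have a fitted effect of over 50% in size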
uPA generation: cell surface uPA generation inhibition. Potency, µM (titrated, usually from 38.3 µM), inactives show at the highest dose activity change, negative = inhibition, usual class: inhibitors. AID 540303. cell surface uPA generation assay, qHTS. hit rate 0.31% among 330,000; active = well fitted inhibition curve with a large enough effect; inconclusive = small, poorly fitted or top-dose-only effect; inactive = no such curve, though single readings can be large or run the other way; tested in mouse RAW 264.7 cells; also: potency is read from the fitted curve at half-maximal effect; % is scaled to controls: 0 for no effect and ±100 for the full control effect; nearly all actives have a fitted effect of over 55% in size
TRPV1 PAM: enhances activation of the human vanilloid receptor TRPV1. hit rate 0.02% among 320,000. TRPV1-expressing cells, Fluo-8 calcium influx, capsaicin EC20 potentiation. AID 540277. potentiation, % at 8.33 µM; in the data active = potentiation above about 80%; inconclusive = between about 30% and that limit; also: 0% is about no effect
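Fluo-8 calcium influx in TRPV1-expressing cells, kinetic read (ex 480/em 520 nm). Compound added and read 3 min for agonist activity, followed by capsaicin at EC20 final and 2 min further read for enhancement.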
Starred values were filed as active, the others as inactive; [ ] = dose if it differs, or a comment. A selection: hits, their analogues and other compounds. The true share with any hit is near 5.8%. Unless noted, calls follow the shape of the dose curve; as a rule, active = well fitted curve in the direction sought with a large enough effect; inconclusive = small, poorly fitted or top-dose-only effect, or another doubt; inactive = no such curve, though single readings can be large; an effect the other way counts as inactive or inconclusive.

`CC(C)C[C@@H](CC(=O)N[C@@H](CCC(=O)O)CC(=O)O)NC(=O)[C@@H]1CCCC[C@H]1NC(=O)C[C@@H](NC(=O)C[C@H](Cc1c[nH]c2ccccc12)NC(=O)[C@@H]1CNCC[C@H]1N)C(C)C` gave RORg inh 9.7% and Gal4-VP16 FLuc -4.7%.
Screening Cc1ccc(OCc2n[nH]c(=S)n2-c2ccc(Br)cc2)cc1 returned RORg inh 2.24µM*, TRPV1 ag -1.3, Gal4-VP16 FLuc 5.62µM*, uPA generation 11.3% and TRPV1 PAM 4.4.
`Cc1cc(C)cc(NC(=S)N2CCN(c3ncc(C(F)(F)F)cc3Cl)CC2)c1` gave RORg inh 3.55µM*, TRPV1 ag -2.2, Gal4-VP16 FLuc -25.7%, uPA generation 4.5% and TRPV1 PAM 3.9.
`CC(C)CN(C(=O)CC1OC(=O)c2ccccc21)c1c(N)n(Cc2ccccc2)c(=O)[nH]c1=O` (stereo not drawn) gave TRPV1 ag -1.6, uPA generation 7.2% and TRPV1 PAM 1.7.
Screening COc1cccc(C(=O)NC(=S)NCc2ccco2)c1 returned RORg inh 14.1µM*, TRPV1 ag 1.7, Gal4-VP16 FLuc inconclusive, uPA generation -0.4% and TRPV1 PAM 0.4.
Screening CCOC(=O)c1ccc(NC(=O)c2c(NC(=O)CCC(=O)O)sc3c2CCCCC3)cc1 returned RORg inh 10µM*, TRPV1 ag 0.2, Gal4-VP16 FLuc 1.4%, uPA generation 0.5% and TRPV1 PAM 16.2.
For O=C(C=Cc1ccccc1)c1cccs1 the results were uPA generation -7.5%.
COc1cc(C(=O)NC(C)CCc2ccccc2)cc(OC)c1OC (stereo not drawn) was read as RORg inh -9.7%, TRPV1 ag 1.1, Gal4-VP16 FLuc 1.3%, uPA generation -1.3% and TRPV1 PAM inconclusive.
`CC(C)c1ccc(/C=C/C(=O)NC(=S)Nc2ccc(CN3CCOCC3)cc2)cc1` gave RORg inh 2.82µM*, TRPV1 ag 2.8, Gal4-VP16 FLuc 5.01µM*, uPA generation -16.5% and TRPV1 PAM 6.3.
For CCCOc1cccc(-c2cc(C(=O)NN)c3ccccc3n2)c1 the results were RORg inh 11.2µM*, TRPV1 ag 2.3, Gal4-VP16 FLuc inconclusive, uPA generation 11.6% and TRPV1 PAM 20.3.
Screening CC(=O)NNC(=S)NC(=O)c1cccc([N+](=O)[O-])c1 returned RORg inh -4.9%[10 µM], TRPV1 ag -2.7, Gal4-VP16 FLuc -69.5%, uPA generation -2.6% and TRPV1 PAM 0.4.
For CCN(CC)S(=O)(=O)c1ccc(N/N=C/c2cccnc2)nc1 the results were RORg inh 18.4%, TRPV1 ag 4.4, Gal4-VP16 FLuc 2.1%, uPA generation 15.0% and TRPV1 PAM -6.2.
`S=C(NCCCc1ccccc1)Nc1ccccc1` gave RORg inh 15.8µM*, TRPV1 ag inconclusive, Gal4-VP16 FLuc 3.98µM*, uPA generation 1.5% and TRPV1 PAM 0.1.
For Cc1ccc(CN2CCC(C(=O)Nc3cccc(-c4cccc(F)c4)c3)CC2)o1 the results were RORg inh -24.5%, TRPV1 ag 2.9, Gal4-VP16 FLuc 10µM*, uPA generation -11.0% and TRPV1 PAM -4.7.
O=C(N/N=C\c1ccncc1)c1ccccc1O was read as RORg inh 11.2µM*, TRPV1 ag 8.1, Gal4-VP16 FLuc inconclusive, uPA generation -0.7% and TRPV1 PAM -0.4.
`CC(=O)N1CCC2(CC1)CN(Cc1ccccc1)C2` gave RORg inh 2.7% and Gal4-VP16 FLuc -16.9%.
`COc1ccc([N+](=O)[O-])cc1NC(=O)c1cn(-c2ccc(Cl)cc2)c(=O)c2ccccc12` gave RORg inh 10.2%, TRPV1 ag -1.3, Gal4-VP16 FLuc -5.8%, uPA generation -5.0% and TRPV1 PAM -0.4.
Screening CC(=O)Nc1ccc(NC(=O)c2ccc(S(=O)(=O)N(C)c3ccccc3)cc2)cc1 returned TRPV1 ag -0.5, uPA generation 17.6% and TRPV1 PAM -20.2.
For CCCCNC(=S)Nc1ccc(-c2nc3ccc(C)cc3s2)cc1 the results were RORg inh 3.16µM*, TRPV1 ag 0.8, Gal4-VP16 FLuc inconclusive, uPA generation -5.4% and TRPV1 PAM 15.5.
Screening COc1ccc(N2CCN(c3nc4ccccc4n3CC(=O)c3ccccc3)CC2)cc1 returned RORg inh inconclusive, TRPV1 ag 5.8, Gal4-VP16 FLuc 5.9%, uPA generation -0.6% and TRPV1 PAM 7.1.
For COc1ccc(C(=O)CCN2CCCCCC2)cc1 the results were RORg inh 3.16µM*, TRPV1 ag 2.2, Gal4-VP16 FLuc 5.01µM* and TRPV1 PAM inconclusive.
`NC(=S)Cc1ccc(Cl)cc1Cl` gave RORg inh inconclusive, TRPV1 ag 1.4, Gal4-VP16 FLuc inconclusive, uPA generation 5.4% and TRPV1 PAM inconclusive.
CN(C)c1ccc(C(=S)N2CCCCCC2)cc1 was read as RORg inh 20µM*, TRPV1 ag 7.2, Gal4-VP16 FLuc -20.8% and TRPV1 PAM -4.5.
Screening COc1ccccc1C(=O)Oc1cc(C)[nH]c(=O)c1[N+](=O)[O-] returned RORg inh -2.3%, TRPV1 ag -1.1, Gal4-VP16 FLuc 3.2%, uPA generation -4.8% and TRPV1 PAM 24.6.
For CCn1cc(C2=NCCO2)c2ccccc21 the results were RORg inh 20µM*, TRPV1 ag 2.4, Gal4-VP16 FLuc -17.4%, uPA generation -3.2% and TRPV1 PAM -0.3.
OCCN(Cc1ccccc1)C(=S)Nc1ccc(Cl)cc1Cl was read as RORg inh inconclusive, TRPV1 ag 16.4, Gal4-VP16 FLuc inconclusive and TRPV1 PAM 0.6.
For COc1ccc(OC)c(NC(=O)NC2CCCc3ccccc32)c1 (stereo not drawn) the results were RORg inh -2.1%, TRPV1 ag 1.6, Gal4-VP16 FLuc -12.8%, uPA generation -4.6% and TRPV1 PAM -1.3.
Screening O=C(Cc1ccccc1)Nc1nc(-c2cccs2)cs1 returned RORg inh -26.8%, TRPV1 ag 93.7*, Gal4-VP16 FLuc 17.4%, uPA generation -0.4% and TRPV1 PAM -7.1.
Screening O=C(CCC1CCCN(C(=O)c2ccc3cc[nH]c3c2)C1)NCc1ccc(F)c(F)c1 (stereo not drawn) returned RORg inh inconclusive, TRPV1 ag 0.9, Gal4-VP16 FLuc -3.1%, uPA generation 3.8% and TRPV1 PAM -2.7.
Screening Fc1ccc(NC(=S)NCc2ccccc2Cl)cc1 returned RORg inh 7.08µM*, TRPV1 ag inconclusive, Gal4-VP16 FLuc 14.1µM*, uPA generation -5.2% and TRPV1 PAM -14.7.
For CC(=O)c1ccc(-n2c(CCC(=O)O)ccc2-c2ccc(Cl)cc2)cc1 the results were RORg inh 35.0%, TRPV1 ag -2.6, Gal4-VP16 FLuc 0.3%, uPA generation -16.0% and TRPV1 PAM 14.7.
